Sampled rows, rich in hits. Any-hit rate of the full collection: about 2.3%.
Tau fluor cs – counter-screen for tau fibril formation inhibitors | tau K18 P301L Alexa594 fluorescence, heparin fibrillization | Potency, µM (titrated, usually from 57.7 µM), for the others: top-dose activity change, negative = decrease | 280,000 compounds, 0.93% hits; also: potency is read from the fitted curve at half-maximal effect; % is scaled to controls: 0 for no effect and ±100 for the full control effect; nearly all actives have a fitted effect of over 55% in size
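Human tau K18 P301L (15 uM unlabeled, 0.24 uM Alexa 594-labeled) in 100 mM sodium acetate pH 7 with 20 uM heparin, 6 hr at 37 C. ThT 30 uM added, 1 hr ambient; Alexa 594 FP and total fluorescence read at 555/632 nm.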
Tau fibril ThT – tau fibrillization inhibition (ThT binding); recombinant tau K18 P301L, heparin-induced fibrillization, ThT fluorescence; P10636; 270,000 compounds, 2.1% hits; Potency, µM (doses to about 57.4 µM), for the others: top-dose activity, negative = inhibition, hits mostly inhibitors; AID 1460; also: potency is read from the fitted curve at half-maximal effect; % is scaled to controls: 0 for no effect and ±100 for the full control effect; nearly all actives have a fitted effect of over 55% in size
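K18 P301L tau (15 uM + 0.24 uM Alexa 594-tagged), heparin 20 uM, NaOAc pH 7, 6 h 37 C; ThT 30 uM, 1 h RT, ex 450/em 510 nm.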
Coupling enz – coupling enzyme interference in Giardia aldolase counter-screen; coupling enzyme system counterscreen, AmpLite Red fluorescence; activity change, negative = inhibition, % at 58.2 µM, hits read low; 290,000 compounds, 0.67% hits; AID 2472; in the data active = activity change below about -30%; also: % is scaled to controls: 0 for no effect and ±100 for the full control effect
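Final compound at 57.5 uM, incubated 10 min at RT with coupling enzyme reagent (glyceraldehyde-3-phosphate), then 20 min with substrate and AmpLite Red detection. Fluorescence read at 525/598 nm; tests interference with the coupling assay, not aldolase inhibition.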
USP1-UAF1 inh – USP1/UAF1 (human) deubiquitinase inhibition; O94782; recombinant USP1/UAF1, Ub-Rhodamine cleavage fluorescence; Potency, µM (doses to about 57.1 µM), inactives show at the top dose activity change, negative = inhibition, usual class: inhibitors; 390,000 compounds, 0.23% hits; AID 743255; also: potency is read from the fitted curve at half-maximal effect; % is scaled to controls: 0 for no effect and ±100 for the full control effect; nearly all actives have a fitted effect of over 60% in size
Target sequence (O94782 whole entry, looked up): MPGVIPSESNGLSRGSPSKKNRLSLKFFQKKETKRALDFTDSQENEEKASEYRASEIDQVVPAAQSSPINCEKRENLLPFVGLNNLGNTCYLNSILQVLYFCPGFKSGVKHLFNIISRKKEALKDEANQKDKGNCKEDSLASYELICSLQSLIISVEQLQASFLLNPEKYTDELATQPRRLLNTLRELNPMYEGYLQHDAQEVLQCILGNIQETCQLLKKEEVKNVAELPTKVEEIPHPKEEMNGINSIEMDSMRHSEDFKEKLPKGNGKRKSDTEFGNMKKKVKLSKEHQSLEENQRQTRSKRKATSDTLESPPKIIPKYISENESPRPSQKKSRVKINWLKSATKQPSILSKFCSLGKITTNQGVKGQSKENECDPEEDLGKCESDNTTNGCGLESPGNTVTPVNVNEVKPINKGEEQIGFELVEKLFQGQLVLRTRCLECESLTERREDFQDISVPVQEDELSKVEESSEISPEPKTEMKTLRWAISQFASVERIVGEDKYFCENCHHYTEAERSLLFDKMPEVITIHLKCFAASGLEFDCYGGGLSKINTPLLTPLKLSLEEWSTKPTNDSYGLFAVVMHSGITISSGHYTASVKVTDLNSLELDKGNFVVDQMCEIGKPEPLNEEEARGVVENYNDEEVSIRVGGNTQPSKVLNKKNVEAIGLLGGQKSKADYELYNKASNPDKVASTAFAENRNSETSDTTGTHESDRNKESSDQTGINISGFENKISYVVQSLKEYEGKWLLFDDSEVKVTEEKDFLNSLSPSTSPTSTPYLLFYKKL
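Step one: compound is pinned into 1nM USP1/UAF1 in HEPES pH 7.8 buffer with TCEP. Step two: 15 min room-temperature incubation. Step three: Ub-Rho (150nM final) starts cleavage, tracked by fluorescence over six one-minute reads.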
Tau FP inhib – tau fibrillization inhibition (FP). AID 1468. Potency, µM (doses to about 57.7 µM), without a hit: top-dose activity, negative = inhibition, hits mostly inhibitors. K18 P301L tau heparin fibrillization, Alexa594 FP, 6 h. P10636. 280,000 compounds, 0.39% hits; also: potency is read from the fitted curve at half-maximal effect; % is scaled to controls: 0 for no effect and ±100 for the full control effect; nearly all actives have a fitted effect of over 55% in size
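Human K18 P301L fragment (15 uM unlabeled plus 0.24 uM Alexa 594-labeled) in 100 mM sodium acetate pH 7 with compound, aggregation induced by 20 uM heparin for 6 hr at 37 C. ThT (30 uM) added for 1 hr, then Alexa 594 FP read.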
Tau TEM fibril – Inhibits tau K18 fibrillization by TEM grading; shares compounds with Tau fibril ThT; fibril grade (0 = clumped fibrils, 4 = only tiny pieces) (no concentration beside the values); 45 compounds, 70% hits; recombinant tau K18 P301L fibrillization, TEM grading; hits give high values;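 active = compounds whose electron micrographs showed tau fibrils broken into shorter filaments or fragments, graded high on fibril breakup; inconclusive = micrographs gave an unclear fibril picture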
tau sediment – inhibitors of human tau fibrillization, sedimentation test; shares compounds with Tau fibril ThT; recombinant tau K18 P301L (four-repeat tau fragment), sedimentation SDS-PAGE densitometry; inhibition, % at 100 µM; 110 compounds, 50% hits; AID 1720; in the data active = inhibition above about 40%; inconclusive = no clear call, values can overlap the other calls; inactive = below about 18%
* marks the source's active call; other numbers are inactive results; ? = inconclusive; / = not tested or not shown; [ ] = remark or other dose. Unless noted, calls follow the shape of the dose curve; as a rule, active = well fitted curve in the direction sought with a large enough effect; inconclusive = small, poorly fitted or top-dose-only effect, or another doubt; inactive = no such curve, though single readings can be large; an effect the other way counts as inactive or inconclusive.

SMILES	Tau fluor cs	Tau fibril ThT	Coupling enz	USP1-UAF1 inh	Tau FP inhib	tau sediment	others
COc1ccc(C2C(C(=O)Nc3ccc(C)cc3C)=C(C)Nc3nc(SCc4cccc(C)c4)nn32)c(OC)c1 (centres undefined)	0%	3%	/	-28%	-7%	/
Cc1cc(C)nc(NN2C(=O)/C(=C/c3ccccc3)SC2=S)n1	-14%	?	0	-15%	-3%	/
CC1(C)OC(=O)N(c2ccccc2)C12C=Cc1cc(Br)ccc1O2 (centres undefined)	-4%	-7%	4	-7%	0%	/
Nc1nc(N)c2nc(-c3ccccc3)c(N)nc2n1	-1%	3%	2	-18%	4%	/
CN(C)c1ccc(-c2cc[nH]c(=O)c2N)cc1	/	/	/	/	/	68*	Tau TEM fibril=3*
CC(=O)c1cccc(NC(=S)Nc2ccn(Cc3cccc4ccccc34)n2)c1	-27%	-5%	3	-9%	?	/
COc1ccc(Br)cc1C1CC(=O)N2CN(C)CSC2=C1C#N (centres undefined)	-15%	?	-10	?	?	/
COc1cc(C(=O)NCC(=O)N2CCN(S(=O)(=O)c3ccccc3)CC2)cc(OC)c1OC	/	/	/	-4%	/	/
O=C(NCc1ccccc1)c1nn(-c2ccccc2)nc1CO	-2%	1%	/	-9%	0%	/
O=C1Nc2ccccc2SC1c1ccccc1 (centres undefined)	/	/	1	-13%	/	/
CN(C)C(=O)c1ccc(-c2cc[nH]c(=O)c2N)cc1	/	/	/	/	/	48*	Tau TEM fibril=0
COc1ccc(NC(=O)C(Cl)=C(Cl)Cl)cn1	8%	-2%	-2	-17%	5%	/
Clc1ccc(CN2CCC(Cc3ccccc3)CC2)cc1	-6%	-4%	1	0%	3%	/
CCN(c1ccccc1)S(=O)(=O)c1nnc(NC(=O)C(C)(C)C)s1	2%	?	-1	-9%	?	18
Cc1ccc(-c2ccc(/C=N/N=C3/NC(=O)C(CC(=O)O)S3)o2)c([N+](=O)[O-])c1 (centres undefined)	-23%	10µM*	-6	-27%	?	?	Tau TEM fibril=?
COc1ccc2[nH]c(=O)c(CNc3ccccc3OC)cc2c1	?	7.9µM*	-34*	-20%	10µM*	61*	Tau TEM fibril=?
COc1ccc(CNC(=O)Cn2nc(C)n3cccc3c2=O)cc1	-15%	17%	0	?	?	5
Cc1ccc(C(=O)Nc2nc(=O)n(C(=O)C3CC3)s2)cc1	-22%	8.9µM*	-4	-6%	?	49*	Tau TEM fibril=?
COc1cccc(CNc2cccc3cccnc23)c1O	?	28µM*	-57*	?	?	?	Tau TEM fibril=2*
CC1=C(c2ccc(C)cc2)S(=O)(=O)NC1=NCc1ccccc1Cl	-14%	-13%	/	-5%	-3%	/
Cc1nnc(N=c2ssnc2Cl)o1	/	/	/	-21%	/	/
CSc1ncnc2c1ncn2CCCNCc1ccc2c(c1)OCO2	/	/	/	-14%	/	/
COc1ccc(Nc2nc(-c3sc(NC(C)=O)nc3C)cs2)cc1	?	13µM*	-6	/	4%	42*	Tau TEM fibril=3*
COC(=O)c1ccccc1NC(=O)Cn1c(=O)n(CCC(=O)NCc2ccccc2OC)c(=O)c2ccccc21	18%	9%	/	-14%	4%	/
O=C(COc1ccc(F)cc1)Nc1cccc(OCc2cc(=O)n3ccccc3n2)c1	-21%	-7%	/	-26%	?	/
SMILES	Tau fluor cs	Tau fibril ThT	Coupling enz	USP1-UAF1 inh	Tau FP inhib	tau sediment	others
O=C(Cc1cccc([N+](=O)[O-])c1)NCc1nc2cccnc2n1Cc1ccc(F)cc1	-2%	-6%	/	-11%	0%	/
COC(=O)c1c(NC(=O)CCCOc2ccc(C(C)(C)C)cc2)sc2c1C(C(=O)OC)CC2 (centres undefined)	?	8.9µM*	/	-10%	?	?	Tau TEM fibril=0
CC(=O)c1cccc(NC(=O)CSc2nc(=O)n(Cc3ccco3)c3c2CCC3)c1	4%	2%	/	-27%	?	/
COC(=O)c1ccccc1NC(=O)CSc1nc2sc3c(c2c(=O)[nH]1)CCCC3	?	7.9µM*	/	14%	14µM*	58*	Tau TEM fibril=2*
O=C(Nc1nnc(S(=O)(=O)Nc2ccccc2)s1)C1CCCCC1	?	?	3	-25%	-18%	10
Cc1ccc(NC(=O)CN(C)S(=O)(=O)c2ccc3[nH]c4c(c3c2)CCCC4)c(Cl)c1	?	-4%	/	-12%	6%	/
COC(=O)c1c(NC(=O)C(C)(C)C)sc2c1C(C(=O)OC)CC2 (centres undefined)	-3%	-5%	/	-13%	2%	17
COC(=O)c1c(NC(=O)CCCOc2ccc(C)cc2)sc2c1C(C(=O)OC)CC2 (centres undefined)	?	7.9µM*	/	-9%	?	56*	Tau TEM fibril=2*
CC(C)c1ccc(NS(=O)(=O)c2ccc3[nH]cc(C(=O)NCCc4ccccc4)c(=O)c3c2)cc1	-8%	5%	/	-13%	?	8
CCOC(=O)c1nn(-c2cccc(C(F)(F)F)c2)c(=O)c2c(N)scc12	/	/	/	/	/	41*
COc1ccc(OC)c(Nc2nc(-c3sc(NC(=O)c4ccccc4)nc3C)cs2)c1	?	?	1	/	3%	/
Cc1ccc(NCc2cc3cc4c(cc3n(CC(=O)Nc3ccc(C)cc3)c2=O)OCCO4)cc1	?	-3%	/	-28%	14%	9
CC(C)C(C)NC(=O)CSc1nc2scc(-c3ccco3)c2c(=O)n1-c1ccccc1 (centres undefined)	-29%	8.9µM*	6	-1%	4.5µM*	68*	Tau TEM fibril=3*
COc1ccc2c(c1)c(CC(=O)Nc1ccc(C(C)=O)cc1)c(C)n2C(=O)c1ccc(Cl)cc1	?	?	-1	-15%	?	12
Cc1nc2ccccc2oc1=O	?	?	0	/	10%	13
Cc1[nH]c2ccccc2c1/C=N/n1cnnc1	3%	-1%	-1	-14%	1%	/
O=C(NCCCO)Nc1ccc2nc(-c3ccco3)c(-c3ccco3)nc2c1	7.1µM*[quencher]	?	-43*	/	?	74*	Tau TEM fibril=4.5*
CCc1cccc(NC(=O)CN(C)S(=O)(=O)c2ccc3c(c2)n(C)c(=O)c(=O)n3C)c1	-10%	-4%	/	-4%	-3%	/
CCc1ccc(NC(=O)CN(CC(=O)Nc2ccc(CC)cc2)CC(C)O)cc1 (centres undefined)	/	/	-2	-20%	/	/
CCCOc1ccc(C(=O)CCC(=O)OCC(=O)Nc2cccc(S(N)(=O)=O)c2)cc1	/	/	/	-10%	/	/

Assay outcomes from PubChem.
